Among all 16,000 compounds or so, about 5,100 (32%) were called active. Roughly 25% stayed inconclusive and do not appear here. Calls follow the shape of the dose curve; as a rule, active = well fitted curve in the direction sought with a large enough effect; inconclusive = small, poorly fitted or top-dose-only effect, or effect the other way; inactive = no such curve, though single readings can be large or run the other way. Some of the results follow.
% is scaled to controls: 0 for no effect and ±100 for the full control effect.

Cytochrome P450 3A4 (Homo sapiens), sequence (P08684 whole entry, looked up): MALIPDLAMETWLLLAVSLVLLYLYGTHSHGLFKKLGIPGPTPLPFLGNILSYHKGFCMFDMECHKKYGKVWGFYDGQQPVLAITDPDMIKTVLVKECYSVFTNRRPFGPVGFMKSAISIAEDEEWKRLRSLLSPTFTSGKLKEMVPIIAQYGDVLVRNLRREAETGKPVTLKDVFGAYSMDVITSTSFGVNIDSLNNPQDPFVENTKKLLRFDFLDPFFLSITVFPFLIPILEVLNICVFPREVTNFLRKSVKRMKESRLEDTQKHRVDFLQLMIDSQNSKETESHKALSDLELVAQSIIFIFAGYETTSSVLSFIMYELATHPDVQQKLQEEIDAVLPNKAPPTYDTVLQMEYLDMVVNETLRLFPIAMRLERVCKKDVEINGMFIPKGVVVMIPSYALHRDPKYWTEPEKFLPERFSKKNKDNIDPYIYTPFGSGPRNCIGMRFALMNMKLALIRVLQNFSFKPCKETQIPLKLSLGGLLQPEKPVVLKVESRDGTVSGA

This test addresses Cytochrome P450 3A4 (Homo sapiens) (UniProt P08684). In words: Cytochrome panel assay with activity outcomes. The following applies: recombinant CYP, pro-luciferin dealkylation, luminescence, p450-cyp3a4; series mostly up to 57.1 µM; activity, negative = inhibition: at the top concentration.
The AC50 is the midpoint of the concentration-response curve, whichever way the signal moves. Regarding `C[C@H](O)CO[C@H]1[C@H]2O[C@H]3[C@H](O)[C@@H](O)[C@@H](O[C@H]4[C@H](O)[C@@H](O)[C@@H](O[C@H]5[C@H](O)[C@@H](O)[C@@H](O[C@H]6[C@H](O)[C@@H](OC[C@H](C)O)[C@@H](O[C@H]7[C@H](O)[C@@H](OC[C@H](C)O)[C@@H](O[C@H]8[C@H](O)[C@@H](O)[C@@H](O[C@@H]([C@@H]1O)[C@@H](CO)O2)O[C@@H]8CO)O[C@@H]7CO)O[C@@H]6CO)O[C@@H]5CO)O[C@@H]4CO)O[C@@H]3CO`, the AC50 entry was “inactive”.

Turning to `O=C(O)CCCCCn1c(SCC(=O)N2CCCC2)nc2ccsc2c1=O`, the “activity, negative = inhibition” value was -2.61% (inactive).

In the case of `N#Cc1cccc(C(c2nnnn2C2CCCC2)N2CCCCCC2)c1` (stereo unspecified), the AC50 was 5.01 µM (active).

On to `Cc1cccc(OC(=O)CN2C(=O)C3C4CCC(C4)C3C2=O)c1C` (stereo unspecified), for which the AC50 was 14.1 µM (active).

In the case of `N[C@]1(C(=O)O)CCc2cc(P(=O)(O)O)ccc21`, the “activity, negative = inhibition” value was -9.83% (inactive).

`C[C@H](CCC(=O)NCC(=O)O)[C@H]1CC[C@H]2[C@H]3[C@@H](C[C@@H](O)[C@]12C)[C@]1(C)CC[C@H](O)C[C@@H]1C[C@@H]3O`: the activity, negative = inhibition was 0.455% [at 25.6 µM] (inactive).

For the molecule `O=C(CCc1ccccc1)NNC(=O)C1CCCCC1`, the activity, negative = inhibition was -0.205% [at 2.29 µM] (inactive).

Turning to `COc1ccc(-n2c(=O)cnc3cnc(N4CCNCC4)nc32)cc1`, the AC50 result was “inactive”.

`CN(C)Cc1ccccc1-c1nccc(N(C)C)n1`: the AC50 is 10 µM (active).

As for `COc1ccc(C(C(=O)NCc2ccccc2)N(Cc2cccs2)C(=O)c2cnccn2)cc1` (stereo unspecified), the AC50 is 0.708 µM (active).

Consider `COc1cccc(-c2cc(NCc3ccccc3)ncn2)c1`, for which the AC50 is 25.1 µM (active).

With `c1cncc(-c2cc(-n3ccnc3)ncn2)c1`, the AC50 is 1.58 µM (active).

Consider `COc1ccc(NC(=O)c2cccs2)c([N+](=O)[O-])c1`, for which the AC50 was 14.1 µM (active).

Take `O=[N+]([O-])c1ccccc1N=Nc1c(O)[nH]c2ccc(S(=O)(=O)O)cc12`: the activity, negative = inhibition was -6.01% [at 11.4 µM] (inactive).

For the molecule `COc1cc2c(cc1OC)CN(CC(=O)Nc1ccc3c(c1)OCO3)CC2`, the AC50 is 3.55 µM (active).

Consider `Cc1[nH]c(=O)c(C(=O)/C=C/c2ccccc2F)c2c1CCCC2`, for which the AC50 was 11.2 µM (active).

`O=C(COc1ccc(Cl)cc1)N(Cc1ccccc1)c1ccccn1`: the AC50 was 22.4 µM (active).

In the case of `O=C(NCCO[N+](=O)[O-])c1cccnc1`, the “activity, negative = inhibition” value was -5.81% (inactive).

With `NC(=O)[C@@H]1CCCN1Cc1ccc2c(c1)OCO2`, the activity, negative = inhibition is -37.8% [at 11.4 µM] (inactive).

With `Cc1c2cnccc2c(C)c2c1c1ccccc1n2CCOC(=O)c1ccccc1`, the AC50 was 0.631 µM (active).

For the molecule `O=C1c2ccccc2C(=O)N1CCCSc1ccccc1`, the activity, negative = inhibition is -16.6% [at 11.4 µM] (inactive).

With `NC(=O)OCC(COC(N)=O)c1ccccc1`, the “activity, negative = inhibition” value is -10.4% (inactive).

Consider `O=C1Cc2c([nH]c3ccc(Br)cc23)-c2ccccc2N1`, for which the AC50 was 12.6 µM (active).

With `CN(CCc1ccccn1)Cc1ccc(Cl)cc1Cl`, the AC50 is 7.94 µM (active).

For `CCOc1ccc(NC(=S)N(Cc2ccc(Cl)cc2)Cc2ccco2)cc1`, the half-maximal activity concentration (AC50) was 3.55 µM (active).

Consider `N#Cc1cccc(-c2cc(NCc3ccccc3)ncn2)c1`, for which the “activity, negative = inhibition” value was -12.5% (inactive).

Turning to `O=C(OCCCN1CCCCC1)c1ccc(O)cc1`, the “activity, negative = inhibition” value is -18% (inactive).

Consider `O=C(CSc1ccccc1C(=O)O)NCc1ccco1`, for which the “activity, negative = inhibition” value was -4.45% (inactive).

In the case of `COc1cccc(-c2nccc(NCc3ccc(OC)cc3OC)n2)c1`, the concentration at half-maximal activity (AC50) was 3.16 µM (active).

In the case of `N#C[C@@H](N=Nc1ccccc1C(=O)O)C(N)=O`, the activity, negative = inhibition is -6.32% [at 11.4 µM] (inactive).

`CC(C)N1CCN(c2ccc(OC[C@@H]3CO[C@@](Cn4cncn4)(c4ccc(Cl)cc4Cl)O3)cc2)CC1`: the AC50 was 1.58 µM (active).

As for `O=C(CSc1nnc(-c2ccncc2)n1Cc1ccccc1)Nc1nccs1`, the activity, negative = inhibition is -23.1% [at 2.29 µM] (inactive).

Consider `CC(C)(C)C(=O)NC(c1ccc(Cl)cc1)[C@]1(C)C[C@H]1C1CCCCC1` (stereo partly specified), for which the AC50 was 12.6 µM (active).

Turning to `COc1ccc(C(=S)Nc2ccccc2)cc1`, the AC50 was 31.6 µM (active).

As for `CC(C)OC(=O)C(CC(=O)O)N1CCOCC1` (stereo unspecified), the “activity, negative = inhibition” value is 0.0868% (inactive).

With `Cc1cc(C)cc(-n2nnnc2SCC(=O)Nc2nc(-c3ccc(Cl)cc3)cs2)c1`, the AC50 is 3.98 µM (active).

`C=C(CC1([C@@H](NP(=O)(c2ccccc2)c2ccccc2)[C@H]2C[C@@H]2CCCC)CC1)c1cccc(OC)c1`: the AC50 was 2.51 µM (active).

Turning to `CCn1c(COc2ccc(OC)cc2)nc2ccccc21`, the AC50 is 1.26 µM (active).

As to `CCCCNC(=O)C(=O)c1ccccc1NC(C)=O`, the “activity, negative = inhibition” value was -7.34% (inactive).

`Oc1ccc(Cl)cc1Cc1cc(Cl)cc(Cc2cc(Cl)ccc2O)c1O`: the activity, negative = inhibition was -24.4% [at 11.4 µM] (inactive).

Take `Cn1ncc2c(NCCc3ccccc3)nc(Cl)nc21`: the AC50 was 2 µM (active).

As to `C/C(C[n+]1ccccc1)=N\N=C(N)N`, the activity, negative = inhibition is 2.37% [at 11.4 µM] (inactive).

On to `CCOC(=O)c1cnc(SCCc2ccccc2)nc1N`, for which the “activity, negative = inhibition” value was -14.7% (inactive).

On to `C[C@H](O)[C@H](O)[C@@H]1CNc2nc(N)[nH]c(=O)c2N1`, for which the “activity, negative = inhibition” value is -6.18% (inactive).

Take `O=C(NCCO)c1ccc(Cl)cc1`: the activity, negative = inhibition was -18% [at 11.4 µM] (inactive).

As for `COC(=O)[C@H](C)NC(=O)C/C=C\[C@@H](C)[C@H]1C=C[C@H](O)[C@@H](CO)O1`, the “activity, negative = inhibition” value was -25.2% [at 11.4 µM] (inactive).

For `CC1(C)Oc2ccc(NC(=O)c3ccco3)cc2O1`, the “activity, negative = inhibition” value is -1.62% (inactive).

As to `COc1ccccc1CCn1c(=O)c(-c2ccc(Cl)cc2)nc2cncnc21`, the AC50 is 3.98 µM (active).

Consider `CCCc1cc2c(cc1NC(=O)c1ccccc1Cl)OCO2`, for which the AC50 was 2.24 µM (active).

On to `CN(C)Cc1ccccc1-c1nc(N(C)C)c2ccccc2n1`, for which the “activity, negative = inhibition” value was -28% (inactive).

With `O=C(O)C1=CC(=C(c2ccc(O)c(C(=O)O)c2)c2ccc(O)c(C(=O)O)c2)C=CC1=O`, the “activity, negative = inhibition” value was -13.9% (inactive).

As to `CCNc1ncc2nc(-c3ccccc3)c(=O)n(Cc3cccc(OC)c3)c2n1`, the AC50 is 10 µM (active).

In the case of `C=CC1=C(C)C2=Cc3c(C=C)c(C)c4[n]3[Sn+2][n]3c(c(C)c(CCC(=O)O)c3=CC3=NC(=C4)C(C)=C3CCC(=O)O)=CC1=N2`, the “activity, negative = inhibition” value is -13.5% (inactive).

In the case of `O=C(CCN1CCOCC1)Nc1ccc(F)cc1F`, the activity, negative = inhibition is -14.9% [at 11.4 µM] (inactive).

Turning to `O=C(C[C@@H](c1ccccc1)N1CCCCC1)c1ccccc1`, the activity, negative = inhibition is -9.31% [at 11.4 µM] (inactive).

As to `Oc1ccc(Cl)cc1C=Nc1cnc2ccccc2c1`, the “activity, negative = inhibition” value is -12.5% [at 11.4 µM] (inactive).

Turning to `COc1cccc(-c2cc(C(=O)Nc3cccc(O)c3)no2)c1`, the AC50 was 10 µM (active).

For the molecule `OCCNc1nc2ccccc2[nH]1`, the “activity, negative = inhibition” value was -4.38% (inactive).

`CCOC(=O)N1CCN(Cc2nc3c(c(=O)[nH]c(=O)n3C)n2Cc2ccccc2C)CC1`: the AC50 was 3.98 µM (active).

Consider `Cc1nc(NC(=O)c2ccccc2)sc1-c1csc(Nc2cccc(Cl)c2)n1`, for which the AC50 is 10 µM (active).

Take `COc1ccc2[nH]cc(CCNc3ccnc(-c4cccnc4)n3)c2c1`: the AC50 was 1.26 µM (active).

Take `COc1ccc(S(=O)(=O)Nc2ccc(S(=O)(=O)N3CCCCC3)cc2)cc1C`: the “activity, negative = inhibition” value is -19.1% [at 2.29 µM] (inactive).

With `COC(=O)CNC(=O)CN1C(=O)N(c2ccccc2)C(N(O)C(=O)Nc2ccccc2)C1(C)C` (stereo unspecified), the “activity, negative = inhibition” value is 27.6% (inactive).

`COc1ccccc1CN1CCC2(CC1)CCN(C(=O)c1cccn1C)CC2`: the “activity, negative = inhibition” value was -7.71% (inactive).

For `CN(C)c1ccc(-c2ccc3ncnc(N4CCNCC4)c3c2)cc1`, the concentration at half-maximal activity (AC50) is 20 µM (active).

In the case of `CCOC(=O)C(C(=O)NCc1ccc(C)cc1)c1ncc(C(F)(F)F)cc1Cl` (stereo unspecified), the AC50 was 1.26 µM (active).

For the molecule `CSc1nc2c(c(=O)[nH]1)C(c1ccncc1)C(C(=O)OC(C)C)=C(C)N2` (stereo unspecified), the AC50 is 1.26 µM (active).

Regarding `COC(=O)[C@@H]1[C@@H](O)[C@]2(O)c3ccccc3O[C@]2(c2ccccc2)[C@H]1c1ccccc1`, the activity, negative = inhibition was -17.3% [at 11.4 µM] (inactive).

As to `CCS(=O)(=O)N1CCC(C(=O)NCc2ccco2)CC1`, the “activity, negative = inhibition” value is 3.51% (inactive).

As for `Cc1cc(C)n(-c2ccc(F)cc2)c(=O)c1C(=O)O`, the “activity, negative = inhibition” value is -11% (inactive).

As to `Cc1ccc(NC(=O)c2ccc(NCC3CCCO3)c([N+](=O)[O-])c2)cc1Cl` (stereo unspecified), the activity, negative = inhibition was -6.83% [at 11.4 µM] (inactive).

As for `N[C@H](C(=O)O)c1cc(O)cc(O)c1`, the AC50 is 12.6 µM (active).

Turning to `COc1ccc(Sc2nc3ccccc3n3c(C(F)(F)F)nnc23)cc1`, the activity, negative = inhibition is -0.72% [at 11.4 µM] (inactive).

As to `Cc1ccc(Oc2nn[nH]n2)cc1`, the “activity, negative = inhibition” value is 0.361% (inactive).

In the case of `CN1CCN(S(=O)(=O)c2ccc3[nH]cc(C(=O)O)c(=O)c3c2)CC1`, the “activity, negative = inhibition” value is -5.58% (inactive).

Turning to `COCC(=O)N1CCC2(CC1)CCN(C(=O)Nc1ccc(OC)cc1)CC2`, the “activity, negative = inhibition” value is -9.58% (inactive).

Consider `COCCn1c(=O)c(-c2ccc(OC)cc2)nc2cnc(N3CCNCC3)nc21`, for which the AC50 was 15.8 µM (active).

Consider `O=C(CNC1CCCCCC1)Nc1ccccc1N1CCCCC1`, for which the activity, negative = inhibition was -25% [at 2.29 µM] (inactive).

As for `c1ccc2oc(C3=NCCN3)cc2c1`, the “activity, negative = inhibition” value was -11.9% (inactive).

With `Cc1ccccc1-c1nc(CS(=O)CC(=O)NCCN2CCN(Cc3ccccc3)CC2)c(C)o1` (stereo unspecified), the AC50 was 7.08 µM (active).

As to `COCCNC(=O)C1CCN(S(=O)(=O)N2CCC3(CC2)OCCO3)CC1`, the “activity, negative = inhibition” value was -8.44% (inactive).

For the molecule `COc1ncc2nc(-c3cccs3)c(=O)n(Cc3ccc(F)cc3)c2n1`, the AC50 is 3.16 µM (active).

As to `[O-][N+](CCO)(CCO)c1ncnc2nc[nH]c12`, the activity, negative = inhibition is -0.379% [at 11.4 µM] (inactive).

As for `COC(=O)[C@@]1(Cc2ccccc2)[C@H]2c3cc(C(=O)N4CCCC4)n(Cc4ccc(OC)c(OC)c4)c3C[C@H]2CN1C(=O)c1ccccc1`, the AC50 is 1.26 µM (active).

For the molecule `c1ccc2sc(N3CCN(Cc4ccc5c(c4)OCO5)CC3)nc2c1`, the half-maximal activity concentration (AC50) is 0.631 µM (active).

Regarding `COc1ccccc1-c1c(C)oc2c(CN3CCN(CCO)CC3)c(O)ccc2c1=O`, the “activity, negative = inhibition” value is 3.63% (inactive).

Regarding `CN1CCN(c2ncncc2-c2ccc(C(=O)N(C)C)cc2)CC1`, the AC50 was 15.8 µM (active).

Consider `CCC(C)(C)c1ccc(Oc2cccc(C(=O)O)c2)cc1`, for which the activity, negative = inhibition was -2.44% [at 11.4 µM] (inactive).

As to `CCN(C(=O)CSc1nc2cc(C(=O)OC)ccc2c(=O)n1Cc1ccco1)c1cccc(C)c1`, the “activity, negative = inhibition” value was 16.4% (inactive).

For the molecule `CC(C)c1ccc(C(=O)CC2(O)C(=O)N(CN3CCOCC3)c3ccccc32)cc1` (stereo unspecified), the AC50 is 8.91 µM (active).

With `COc1ccccc1CNc1cc(-c2ccccc2OC)ncn1`, the AC50 is 15.8 µM (active).

Values taken from PubChem BioAssay AID1851 (National Center for Advancing Translational Sciences (NCATS), 2009).
